The supplement of paper PMC10849652
The full data set covers some 8,800 targets. This sample favours those with a hit. About 0.5% of all pairs of compound and target were hits. Values without a mark were called inactive.

Experiments:
Assay in all cases: log2 fold change, soluble protein after heating vs DMSO (PISA); higher = thermal stabilisation; K562 lysate, 10 uM; active = over 0.2 and 3.5 SD of the protein, either way, in both replicates (recomputed)
[1] = compound: C1=CC2=NC=CN=C2C=C1/C=C/3\C(=O)NC(=O)S3
Summary of the method: (§1)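 Following dounce homogenisation of K562 pellets in PBS pH 7.4 with 1 mM MgCl2, crude extract at 1 mg/mL protein was incubated for 30 min with 10 μM compound. Aliquots were then heated for 3 min over 48°C-58°C and pooled, NP-40 was added to 0.5% at 4°C, and soluble protein was recovered as the supernatant at 21,000xg for 90 min. Channel-sum-equalised TMTpro 16plex LC-MS/MS quantified this protein. Each value, from duplicates, is a log-two fold change in thermal stability relative to solvent controls.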

[2] = compound: C1=CC=C(C=C1)C2=NC(=C(N2)C3=CC=NC=C3)C4=CC(=C(C=C4)Cl)O
Summary of the method: as §1

[3] = compound: C1CCN(C1)C(=O)NC2=CC=CC(=C2)NC3=NC=C(C(=N3)NCCC4=CN=CN4)Br
Summary of the method: as §1

[4] = compound: C1CN(CCC1(CC2=CC=C(C=C2)Cl)N)C3=NC=NC4=C3C=CN4
Summary of the method: as §1

IRAK-1-4 Inhibitor I = compound: C1COCCN1CCN2C3=CC=CC=C3N=C2NC(=O)C4=CC(=CC=C4)[N+](=O)[O-] [IRAK-1-4 Inhibitor I]
Summary of the method: as §1

ibrutinib = compound: C=CC(=O)N1CCC[C@@H](n2nc(-c3ccc(Oc4ccccc4)cc3)c3c(N)ncnc32)C1 [ibrutinib]
Summary of the method: as §1

ralimetinib = compound: CC(C)(C)Cn1c(N)nc2ccc(-c3[nH]c(C(C)(C)C)nc3-c3ccc(F)cc3)nc21 [ralimetinib]
Summary of the method: as §1

[5] = compound: CC(C)(O)CC(=O)NCCn1ccc2ncnc(Nc3ccc(Oc4cccc(C(F)(F)F)c4)c(Cl)c3)c21
Summary of the method: as §1

[6] = compound: CC1=C(C(CC(=O)N1)C2=CC=C(C=C2)C(F)(F)F)C(=O)NC3=C(C=C4C(=C3)C=NN4)F
Summary of the method: as §1

[7] = compound: CC1=C(C2=C(C=C1)C(=O)C3=CC=CC=C3N2CCCN)C
Summary of the method: as §1

[8] = compound: CC1=C(C=C(C=C1)NC(=O)C2=CC(=CC=C2)C(C)(C)C#N)NC3=CC4=C(C=C3)N=CN(C4=O)C
Summary of the method: as §1

[9] = compound: CC1=C(C=C(C=C1)NC(=O)C2=CC(=CC=C2)N(C)C)NC(=O)C3=CC=C(C=C3)O
Summary of the method: as §1

erlotinib = compound: C#Cc1cccc(Nc2ncnc3cc(OCCOC)c(OCCOC)cc23)c1 [erlotinib]
Summary of the method: as §1

[10] = compound: C/C(=N\NC(=O)C1=CC(=CC=C1)S(=O)(=O)N2CCOCC2)/C3=C(C=CC(=C3)Cl)O
Summary of the method: as §1

[11] = compound: C1=CC(=CC=C1C2=NC3=C(N2)C=C(C=C3)C(=O)N)OC4=CC=C(C=C4)Cl
Summary of the method: as §1

[12] = compound: C1=CC2=C(C=CC(=C2)/C=C\3/C(=O)NC(=NCC4=CC=CS4)S3)N=C1
Summary of the method: as §1

[13] = compound: C1=CC=C2C(=C1)C3=NNC4=CC=CC(=C43)C2=O
Summary of the method: as §1

[14] = compound: CC(=O)c1cnc2ccc(-c3cc(Cl)c(O)c(Cl)c3)nc2c1N[C@H]1CC[C@H](CN(C)C)CC1
Summary of the method: as §1

[15] = compound: CC(C)C1=C2N=C(C=C(N2N=C1)NCC3=CC=CC=C3)NCCCCCCN
Summary of the method: as §1

[16] = compound: CC1=CC=C(C=C1)SC2=C3C=C(SC3=CN=C2)C(=O)N
Summary of the method: as §1

Target: DDR1 isoform 5 (UniProt Q08345)
- log2 fold change [1]: 0.044
- log2 fold change [2]: 0.04
- log2 fold change [3]: -0.011
- log2 fold change [4]: -0.016
- log2 fold change (IRAK-1-4 Inhibitor I): 0.097
- log2 fold change (ibrutinib): 0
- log2 fold change (ralimetinib): 0.205
- log2 fold change [5]: 0.021
- log2 fold change [6]: -0.117
- log2 fold change [7]: -0.099
- log2 fold change [8]: 0.38
- log2 fold change [9]: 0.117

Target: COL12A1 (UniProt Q99715)
- log2 fold change (erlotinib): -0.016
- log2 fold change [10]: -0.009
- log2 fold change [11]: 0.01
- log2 fold change [12]: -0.008
- log2 fold change [13]: -0.053
- log2 fold change [3]: 0.059
- log2 fold change [4]: 0.065
- log2 fold change [14]: 0.72
- log2 fold change [15]: 0.024
- log2 fold change [7]: -0.224
- log2 fold change [8]: 1.57 (active)
- log2 fold change [16]: 0.005

Target: CHMP4A (UniProt H0YIN6)
- log2 fold change [1]: 0.06
- log2 fold change [2]: -0.055
- log2 fold change (IRAK-1-4 Inhibitor I): 0.142
- log2 fold change (ibrutinib): -0.077
- log2 fold change [14]: -0.203
- log2 fold change (ralimetinib): -0.253
- log2 fold change [5]: -0.354
- log2 fold change [7]: -0.055
- log2 fold change [8]: 0.33
- log2 fold change [9]: 0.15
- log2 fold change [16]: -0.159

Target: CORO7 (UniProt P57737)
- log2 fold change (erlotinib): -0.001
- log2 fold change [10]: 0.01
- log2 fold change [11]: 0.291
- log2 fold change [12]: -0.089
- log2 fold change [2]: -0.023
- log2 fold change [13]: -0.047
- log2 fold change [3]: -0.07
- log2 fold change [4]: 0.064
- log2 fold change (IRAK-1-4 Inhibitor I): 0.091
- log2 fold change (ralimetinib): -0.039
- log2 fold change [5]: 0.06
- log2 fold change [15]: -0.076
- log2 fold change [6]: -0.202
- log2 fold change [7]: 0.067
- log2 fold change [8]: -0.229
- log2 fold change [9]: 0.134

Target: DAPK1 isoform 3 (UniProt P53355)
Sequence of UniProt P53355 (P53355 whole entry, looked up): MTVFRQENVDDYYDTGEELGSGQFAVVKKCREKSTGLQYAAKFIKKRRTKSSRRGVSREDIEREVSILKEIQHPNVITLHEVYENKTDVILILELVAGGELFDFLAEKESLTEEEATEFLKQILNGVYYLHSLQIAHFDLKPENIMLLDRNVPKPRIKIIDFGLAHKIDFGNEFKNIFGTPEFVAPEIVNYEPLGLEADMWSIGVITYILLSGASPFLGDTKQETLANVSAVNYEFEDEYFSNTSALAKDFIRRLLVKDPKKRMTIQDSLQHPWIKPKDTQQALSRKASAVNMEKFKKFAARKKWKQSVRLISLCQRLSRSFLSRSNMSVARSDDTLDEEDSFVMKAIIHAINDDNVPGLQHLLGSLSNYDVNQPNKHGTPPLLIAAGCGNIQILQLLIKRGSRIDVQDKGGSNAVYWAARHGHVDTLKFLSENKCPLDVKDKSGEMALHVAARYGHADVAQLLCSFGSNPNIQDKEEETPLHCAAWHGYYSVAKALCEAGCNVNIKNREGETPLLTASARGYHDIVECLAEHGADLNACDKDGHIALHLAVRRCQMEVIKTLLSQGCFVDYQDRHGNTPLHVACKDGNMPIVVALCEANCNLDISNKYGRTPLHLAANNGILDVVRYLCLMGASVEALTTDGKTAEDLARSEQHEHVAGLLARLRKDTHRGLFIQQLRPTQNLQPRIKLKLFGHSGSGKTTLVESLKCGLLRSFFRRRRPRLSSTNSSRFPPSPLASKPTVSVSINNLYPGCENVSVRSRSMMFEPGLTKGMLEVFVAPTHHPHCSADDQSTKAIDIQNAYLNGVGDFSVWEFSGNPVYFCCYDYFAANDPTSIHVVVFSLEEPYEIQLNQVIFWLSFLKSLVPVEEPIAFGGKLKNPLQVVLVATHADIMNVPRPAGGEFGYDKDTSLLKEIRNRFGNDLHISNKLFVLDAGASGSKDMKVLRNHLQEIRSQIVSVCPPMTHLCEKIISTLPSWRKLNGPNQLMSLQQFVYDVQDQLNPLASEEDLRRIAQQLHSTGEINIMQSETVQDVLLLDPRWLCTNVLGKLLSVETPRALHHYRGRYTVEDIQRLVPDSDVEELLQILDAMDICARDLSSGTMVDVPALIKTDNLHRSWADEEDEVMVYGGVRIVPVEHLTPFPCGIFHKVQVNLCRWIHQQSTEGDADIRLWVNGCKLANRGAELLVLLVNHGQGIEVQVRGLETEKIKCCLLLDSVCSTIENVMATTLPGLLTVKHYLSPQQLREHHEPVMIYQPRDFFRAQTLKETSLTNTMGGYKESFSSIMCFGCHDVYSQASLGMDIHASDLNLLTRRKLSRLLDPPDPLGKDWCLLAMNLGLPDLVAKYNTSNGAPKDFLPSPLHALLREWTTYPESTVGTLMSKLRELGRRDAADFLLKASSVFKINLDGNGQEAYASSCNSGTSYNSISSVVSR
- log2 fold change (erlotinib): -0.015
- log2 fold change [10]: -0.17
- log2 fold change [11]: -0.306
- log2 fold change [12]: -0.274
- log2 fold change [2]: 0.061
- log2 fold change [13]: 0.181
- log2 fold change (IRAK-1-4 Inhibitor I): 0.008
- log2 fold change [14]: 0.35
- log2 fold change (ralimetinib): 0.041
- log2 fold change [5]: 0
- log2 fold change [15]: -0.077
- log2 fold change [6]: 0.138
- log2 fold change [7]: 0.017
- log2 fold change [8]: -0.151
- log2 fold change [9]: -0.026
- log2 fold change [16]: -0.094

Target: CRLS1 (UniProt Q9UJA2)
Sequence of UniProt Q9UJA2 (Q9UJA2 whole entry, looked up): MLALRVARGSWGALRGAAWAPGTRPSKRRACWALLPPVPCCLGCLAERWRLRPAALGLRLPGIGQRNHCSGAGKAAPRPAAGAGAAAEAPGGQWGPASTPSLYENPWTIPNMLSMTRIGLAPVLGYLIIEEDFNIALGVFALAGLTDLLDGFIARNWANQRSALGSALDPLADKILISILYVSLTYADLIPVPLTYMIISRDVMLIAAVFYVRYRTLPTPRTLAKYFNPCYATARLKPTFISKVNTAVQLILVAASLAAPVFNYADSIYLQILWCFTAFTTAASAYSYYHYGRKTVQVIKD
- log2 fold change (erlotinib): 0.074
- log2 fold change [11]: -0.085
- log2 fold change [1]: 0.087
- log2 fold change [2]: 0.056
- log2 fold change (IRAK-1-4 Inhibitor I): -0.021
- log2 fold change (ibrutinib): -0.023
- log2 fold change [14]: -0.008
- log2 fold change (ralimetinib): 0.079
- log2 fold change [5]: -0.027
- log2 fold change [15]: -0.102
- log2 fold change [6]: -0.049
- log2 fold change [8]: 0.066
- log2 fold change [9]: 0.058
- log2 fold change [16]: 0.048

Target: DNM2 isoform 4 (UniProt P50570)
- log2 fold change (erlotinib): 0.099
- log2 fold change [11]: 0.107
- log2 fold change [2]: 0.072
- log2 fold change [3]: -0.11
- log2 fold change [4]: -0.011
- log2 fold change (IRAK-1-4 Inhibitor I): 0.133
- log2 fold change [14]: -0.018
- log2 fold change (ralimetinib): 0.011
- log2 fold change [5]: -0.027
- log2 fold change [15]: -0.143
- log2 fold change [6]: -0.07
- log2 fold change [7]: 0.075
- log2 fold change [8]: -0.08
- log2 fold change [9]: 0.047
- log2 fold change [16]: 0.058

Target: CSNK1A1 isoform 3 (UniProt P48729)
Sequence of UniProt P48729 (P48729 whole entry, looked up): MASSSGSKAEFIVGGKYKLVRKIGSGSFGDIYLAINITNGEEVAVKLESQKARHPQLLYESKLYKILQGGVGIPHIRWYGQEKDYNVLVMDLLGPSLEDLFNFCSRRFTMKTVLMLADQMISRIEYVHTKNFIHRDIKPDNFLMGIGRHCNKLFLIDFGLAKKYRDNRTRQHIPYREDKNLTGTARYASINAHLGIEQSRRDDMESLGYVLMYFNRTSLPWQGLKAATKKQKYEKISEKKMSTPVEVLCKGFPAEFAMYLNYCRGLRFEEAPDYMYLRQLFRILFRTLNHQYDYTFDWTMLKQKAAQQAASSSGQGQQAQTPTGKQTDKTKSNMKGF
- log2 fold change [2]: -0.006
- log2 fold change (IRAK-1-4 Inhibitor I): 0.088
- log2 fold change (ralimetinib): 0.13
- log2 fold change [5]: 0.253
- log2 fold change [7]: -0.061
- log2 fold change [9]: 0.143

Target: CLIP1, A0A3B3ITA2
- log2 fold change [10]: 0.025
- log2 fold change [12]: 0.004
- log2 fold change [2]: -0.039
- log2 fold change [13]: -0.103
- log2 fold change (IRAK-1-4 Inhibitor I): 0.121
- log2 fold change (ralimetinib): 0.156
- log2 fold change [5]: -0.173
- log2 fold change [8]: 0.019
- log2 fold change [9]: -0.215

Target: DLGAP5 isoform 3 (UniProt Q15398)
- log2 fold change [1]: -0.009
- log2 fold change (ibrutinib): -0.076
- log2 fold change [7]: 0.233

Target: DHRS13 (UniProt Q6UX07)
- log2 fold change (erlotinib): 0.227
- log2 fold change [11]: -0.074
- log2 fold change [1]: -0.142
- log2 fold change [2]: 0.133
- log2 fold change (IRAK-1-4 Inhibitor I): -0.162
- log2 fold change (ibrutinib): -0.106
- log2 fold change [14]: -0.003
- log2 fold change (ralimetinib): 0.094
- log2 fold change [5]: -0.111
- log2 fold change [15]: -0.073
- log2 fold change [6]: 0.082
- log2 fold change [7]: -0.292
- log2 fold change [8]: 0.03
- log2 fold change [9]: -0.009
- log2 fold change [16]: 0.111

Target: CLASP1 isoform 4 (UniProt Q7Z460)
Sequence of UniProt Q7Z460 (Q7Z460 whole entry, looked up): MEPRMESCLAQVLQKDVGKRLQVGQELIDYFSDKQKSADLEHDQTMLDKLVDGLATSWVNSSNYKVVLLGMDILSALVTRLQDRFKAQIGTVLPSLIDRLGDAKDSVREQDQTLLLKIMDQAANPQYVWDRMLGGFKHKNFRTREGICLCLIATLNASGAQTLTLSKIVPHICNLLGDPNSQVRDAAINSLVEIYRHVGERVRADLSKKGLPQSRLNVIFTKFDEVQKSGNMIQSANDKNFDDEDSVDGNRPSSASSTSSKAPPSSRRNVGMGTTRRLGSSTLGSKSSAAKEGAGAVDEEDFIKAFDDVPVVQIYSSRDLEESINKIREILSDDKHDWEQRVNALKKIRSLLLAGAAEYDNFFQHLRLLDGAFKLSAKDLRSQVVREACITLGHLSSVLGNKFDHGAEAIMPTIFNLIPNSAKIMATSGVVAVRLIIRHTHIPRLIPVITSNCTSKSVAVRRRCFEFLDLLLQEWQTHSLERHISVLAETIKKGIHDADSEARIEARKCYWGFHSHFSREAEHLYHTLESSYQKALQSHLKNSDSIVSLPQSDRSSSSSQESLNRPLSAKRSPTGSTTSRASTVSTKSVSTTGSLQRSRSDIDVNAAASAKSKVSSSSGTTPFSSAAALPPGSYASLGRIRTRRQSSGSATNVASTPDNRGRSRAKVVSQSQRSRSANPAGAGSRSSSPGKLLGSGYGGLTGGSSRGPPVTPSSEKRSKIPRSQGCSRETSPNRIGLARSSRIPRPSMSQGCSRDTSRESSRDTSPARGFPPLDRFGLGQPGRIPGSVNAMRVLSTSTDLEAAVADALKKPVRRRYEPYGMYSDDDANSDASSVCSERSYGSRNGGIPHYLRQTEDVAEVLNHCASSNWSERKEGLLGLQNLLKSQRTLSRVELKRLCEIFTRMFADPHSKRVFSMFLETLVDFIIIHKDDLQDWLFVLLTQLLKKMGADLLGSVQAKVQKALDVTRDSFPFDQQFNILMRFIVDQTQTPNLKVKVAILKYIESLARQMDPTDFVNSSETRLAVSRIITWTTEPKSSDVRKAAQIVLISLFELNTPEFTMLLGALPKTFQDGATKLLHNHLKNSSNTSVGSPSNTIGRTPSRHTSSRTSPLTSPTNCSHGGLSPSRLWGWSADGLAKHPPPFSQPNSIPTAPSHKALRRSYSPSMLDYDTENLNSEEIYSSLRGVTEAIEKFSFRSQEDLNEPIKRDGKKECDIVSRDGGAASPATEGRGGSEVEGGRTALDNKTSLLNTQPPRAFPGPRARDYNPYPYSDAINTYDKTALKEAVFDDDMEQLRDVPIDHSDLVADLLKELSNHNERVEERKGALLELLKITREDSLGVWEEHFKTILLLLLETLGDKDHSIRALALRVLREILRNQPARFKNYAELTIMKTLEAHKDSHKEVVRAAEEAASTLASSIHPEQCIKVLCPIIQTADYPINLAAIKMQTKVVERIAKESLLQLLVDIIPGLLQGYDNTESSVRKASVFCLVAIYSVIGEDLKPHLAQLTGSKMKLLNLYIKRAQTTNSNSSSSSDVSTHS
- log2 fold change (erlotinib): 0.199
- log2 fold change [10]: -0.041
- log2 fold change [11]: 0.04
- log2 fold change [12]: -0.262
- log2 fold change [13]: -0.029
- log2 fold change [15]: -0.124
- log2 fold change [6]: -0.226

Target: CLASP2 (UniProt O75122)
Sequence of UniProt O75122 (O75122 whole entry, looked up): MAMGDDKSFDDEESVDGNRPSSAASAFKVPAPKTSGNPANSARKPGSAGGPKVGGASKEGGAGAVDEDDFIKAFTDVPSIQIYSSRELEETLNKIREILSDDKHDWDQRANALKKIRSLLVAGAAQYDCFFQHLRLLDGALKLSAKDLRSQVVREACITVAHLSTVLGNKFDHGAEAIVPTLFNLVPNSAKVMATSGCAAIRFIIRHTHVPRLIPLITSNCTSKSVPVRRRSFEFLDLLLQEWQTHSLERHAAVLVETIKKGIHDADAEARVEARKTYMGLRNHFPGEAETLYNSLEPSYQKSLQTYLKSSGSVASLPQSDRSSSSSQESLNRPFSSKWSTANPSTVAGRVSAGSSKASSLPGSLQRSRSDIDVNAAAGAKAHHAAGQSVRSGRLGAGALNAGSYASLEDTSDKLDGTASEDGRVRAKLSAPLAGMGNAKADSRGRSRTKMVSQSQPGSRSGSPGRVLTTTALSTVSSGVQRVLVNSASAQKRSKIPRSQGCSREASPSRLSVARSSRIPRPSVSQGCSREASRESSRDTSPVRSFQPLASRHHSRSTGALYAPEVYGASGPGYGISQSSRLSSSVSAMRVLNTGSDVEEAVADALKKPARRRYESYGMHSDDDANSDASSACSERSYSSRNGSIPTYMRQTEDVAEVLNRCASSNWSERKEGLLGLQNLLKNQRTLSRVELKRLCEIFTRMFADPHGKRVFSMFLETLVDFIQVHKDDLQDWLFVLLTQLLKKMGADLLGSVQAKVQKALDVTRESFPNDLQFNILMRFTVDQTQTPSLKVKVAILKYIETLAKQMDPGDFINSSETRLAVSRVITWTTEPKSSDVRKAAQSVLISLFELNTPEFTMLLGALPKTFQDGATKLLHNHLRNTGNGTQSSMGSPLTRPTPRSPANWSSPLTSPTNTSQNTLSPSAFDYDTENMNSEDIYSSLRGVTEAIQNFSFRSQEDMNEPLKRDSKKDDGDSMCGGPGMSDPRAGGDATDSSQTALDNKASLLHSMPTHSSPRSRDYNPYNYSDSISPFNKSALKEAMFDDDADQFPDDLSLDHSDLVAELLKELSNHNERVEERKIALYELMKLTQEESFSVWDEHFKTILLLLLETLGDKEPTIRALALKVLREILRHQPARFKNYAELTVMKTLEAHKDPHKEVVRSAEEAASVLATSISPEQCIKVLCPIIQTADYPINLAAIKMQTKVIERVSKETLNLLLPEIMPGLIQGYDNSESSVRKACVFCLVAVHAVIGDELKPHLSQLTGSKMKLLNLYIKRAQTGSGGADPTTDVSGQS
- log2 fold change [10]: -0.114
- log2 fold change [12]: 0.12
- log2 fold change [1]: -0.225
- log2 fold change [2]: -0.044
- log2 fold change [13]: -0.059
- log2 fold change [3]: 0
- log2 fold change [4]: 0.023
- log2 fold change (IRAK-1-4 Inhibitor I): -0.017
- log2 fold change [14]: -0.048
- log2 fold change (ralimetinib): 0.075
- log2 fold change [5]: 0.069
- log2 fold change [6]: 0.044
- log2 fold change [8]: -0.098
- log2 fold change [9]: 0.001
- log2 fold change [16]: -0.028
